# Screens deposited in PubChem BioAssay by National Center for Advancing Translational Sciences (NCATS).
# In the library only some 8.7% were active in any assay of this set; here they are far more common.
# HP1b binding inh: inhibitors of HP1-beta chromodomain binding to methylated histone tails | Potency, µM (series often up to 114 µM), for the others: top-dose activity change, negative = inhibition, actives largely listed as inhibitors | AlphaScreen HP1-beta / biotin-H3K9me3 peptide binding | 390,000 tested, 0.56% active; note: nearly all actives have a fitted effect of over 70% in size
# Target sequence (P83916 whole entry, looked up): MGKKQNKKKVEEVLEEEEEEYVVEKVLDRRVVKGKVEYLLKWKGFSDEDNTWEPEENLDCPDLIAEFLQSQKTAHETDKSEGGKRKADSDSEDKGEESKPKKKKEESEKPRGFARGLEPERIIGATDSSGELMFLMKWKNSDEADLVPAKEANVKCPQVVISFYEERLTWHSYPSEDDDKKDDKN
#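 Compound inhibition of the preformed complex between 50 nM HP1-beta and 50 nM biotinylated H3K9me3 peptide was read by AlphaScreen. Buffer was PBS pH 7.4 with 0.01% Tween-20. Incubations ran 30 min at room temperature, with 10 ug/mL donor/acceptor beads.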
# G9a block: G9a (human) methyltransferase inhibition | AID 504332 | G9a H3K9 monomethylation, AlphaScreen, 2 h | Q96KQ7 | 350,000 tested, 8.8% active | Potency, µM (titrated, usually from 102 µM), without a hit: at the highest dose activity, negative = inhibition, hits mostly inhibitors; note: % is set by controls: 0 for no effect and ±100 for the full control effect; nearly all actives have a fitted effect of over 75% in size
# Target sequence (Q96KQ7 913-1193 limits assumed): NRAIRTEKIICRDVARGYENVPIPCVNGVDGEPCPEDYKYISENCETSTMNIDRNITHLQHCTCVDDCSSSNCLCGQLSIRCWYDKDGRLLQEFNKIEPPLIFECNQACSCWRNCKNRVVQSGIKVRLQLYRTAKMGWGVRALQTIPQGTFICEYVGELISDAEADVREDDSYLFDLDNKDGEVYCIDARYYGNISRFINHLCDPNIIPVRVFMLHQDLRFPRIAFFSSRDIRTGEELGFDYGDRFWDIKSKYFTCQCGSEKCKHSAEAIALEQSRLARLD
#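 Quantitative HTS format: methyltransferase activity on a biotin-tagged H3K9 peptide is measured by AlphaScreen, using a rabbit anti-monomethyl-H3K9 antibody with streptavidin donor and anti-IgG acceptor beads. Final levels are 20 nM enzyme, 500 nM peptide, 20 uM SAM; 2 h RT.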
# BAZ2B block: BAZ2B (human) inhibition. 360,000 tested, 4.4% active. Potency, µM (highest dose often 114 µM), without a hit: top-dose activity change, negative = inhibition, hits mostly inhibitors. AID 504333. AlphaScreen BAZ2B-H3K14Ac peptide displacement; note: % is set by controls: 0 for no effect and ±100 for the full control effect; nearly all actives have a fitted effect of over 60% in size
#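 In this displacement format the biotinylated H3(5-23) peptide acetylated at Lys14 serves as ligand at 50 nM, with BAZ2B at 50 nM in PBS pH 7.4 containing 0.01% Tween-20. Donor and acceptor beads are 10 ug/mL final.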
# Sfp PPTase inh: Sfp phosphopantetheinyl transferase inhibition; AID 1490; 310,000 tested, 3.5% active; Biochemical Sfp PPTase activity, qHTS; Potency, µM, for inactives: largest response in the series, negative = inhibition, most hits filed as inhibitors;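 note: the enzyme is Sfp with the accession as filed and its product quenches rhodamine fluorescence; 0% = enzyme reaction without inhibitor and -100% = no enzyme wells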
#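 With Hepes-Na pH 7.6 buffer containing 10 mM MgCl2, Sfp (15 nM) modified BHQ-2-YbbR (12.5 uM) using rhodamine-CoA (5 uM). Two reads 30 minutes apart at 525/598 nm yielded each well's rate.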
# JMJD2A Tudor: blocks the human JMJD2A Tudor domain | 390,000 tested, 4.4% active | AlphaScreen JMJD2A-Tudor / H3K4me3 peptide binding | Potency, µM (series often up to 114 µM), inactives show at the top dose activity change, negative = inhibition, most hits filed as inhibitors; note: % is set by controls: 0 for no effect and ±100 for the full control effect; nearly all actives have a fitted effect of over 50% in size
# 12-LOX inh: blocks human arachidonate 12S-lipoxygenase | AID 1671190 | P18054 | 580,000 tested, 1.1% active | Potency, µM (top dose mostly 108 µM), inactives show top-dose activity change, negative = inhibition, usual class: inhibitors | purified 12hLO, xylenol orange hydroperoxide absorbance; note: % is set by controls: 0 for no effect and ±100 for the full control effect
#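 Purified human 12hLO at 150 nM in 25 mM Hepes, 0.01% Triton X-100, pH 7.0, preincubated 15 min at room temperature with compound. Reaction started with 40 uM arachidonic acid, 30 min at room temperature. Hydroperoxide measured by Fe-xylenol orange, 573/405 nm absorbance ratio.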
# Active calls of the source: *; ? = inconclusive; / = no result shown; ! = not active in a repeat; [ ] = dose if it differs, or a comment. Calls come from the whole dose curve; as a rule, active = well fitted curve in the direction sought with a large enough effect; inconclusive = small, poorly fitted or top-dose-only effect, or another doubt; inactive = no such curve, though single readings can be large; an effect the other way counts as inactive or inconclusive. Potency is the fitted concentration of half-maximal effect.
SMILES,HP1b binding inh,G9a block,BAZ2B block,Sfp PPTase inh,JMJD2A Tudor,12-LOX inh
S=c1[nH]ncn1/N=C/c1ccc(Br)cc1,-5%,1.3µM*,-29%,-6%,7.9µM*,?
Cc1ccc(C(=O)N2CCC3(CC2)N(C)C(=O)CS3(=O)=O)cc1F,/,/,/,/,/,16%
O=C(O)CCn1cnc2onc(-c3ccccc3Cl)c2c1=O,?,?,50µM*,/,50µM*,?
CCN1/C(=C/C=C/c2oc3ccc4ccccc4c3[n+]2CC)Oc2ccc3ccccc3c21,-10%,?,?,8.9µM*,?,/
CS(=O)(=O)N1CCC(OC2CCN(C(=O)C3(c4ccccc4)CC3)CC2)CC1,/,/,/,/,/,14%
CC(=O)Nc1ccc(-n2c(CCC(=O)O)ccc2-c2ccc(Br)cc2)cc1,-17%,?,?,/,-25%,?
Cc1cccc(N2CCN(C(=O)C3CCN(C(=O)c4cc5sccc5n4C)CC3)CC2)c1C,-21%,?,22µM*,/,?,2%
CCOc1ccc2c(c1)S/C(=C\c1cccc(Oc3ccc(Cl)cc3)c1)C(=O)N2,/,/,/,/,/,-3%
Brc1ccc(N=NNc2ccccc2)cc1,34%,/,40µM*,-6%,-26%,?
COC(=O)C(C)OC(=O)c1cc2ccccc2cc1OC (stereo not drawn),/,/,/,/,/,13%
CCCc1c(C(=O)N/N=C(\C)c2cccnc2)nnn1-c1nonc1N,/,/,/,/,/,-20%
O=C1COCC2(CN(Cc3ccsc3)C2)CN1Cc1cccc(OC(F)(F)F)c1,/,/,/,/,/,-35%[176 µM]
CCN1CC(c2ccccc2)CC2(CCN(C(=O)c3cnn(C)c3)CC2)C1 (stereo not drawn),/,/,/,/,/,15%
Cc1[nH]nc(SCC(=O)N2CCC(C)CC2)c1[N+](=O)[O-],30%,?,-26%,89µM*,1%,-22%
Cc1ccc(Nc2nc(C(=O)N3CCC(C(=O)N4CCN(C)CC4)CC3)cs2)cc1,22%,50µM*,-7%,4%,?,-1%
CCOc1ccc(NCc2nnc(SCc3ccc(Cl)cc3)n2-c2ccccc2)cc1,?,25µM*,14µM*,14%,22µM*,-14%
N#C/C(=C/c1ccccc1OCc1ccccc1)c1nc2ccccc2[nH]1,/,/,/,/,/,15%
CNc1nc(-c2ccc3c(c2)CCN3C(=O)c2ccccc2C)cs1,?,22µM*,50µM*,?,?,?
CC/C(=N/Nc1ccccc1)c1cnnc(-c2ccccc2)n1,1%,7.1µM*,11%,-7%,-20%,?
Cc1ccc(NS(=O)(=O)c2ccc(-c3cnc(C4CC4)o3)cc2)cc1N(C)C,-5%,?,?,/,?,-9%
O=C(COc1ccccc1-c1ccccc1)NCc1ccco1,24%,-31%,/,89µM*,-27%,-6%
CCNC(=O)CCc1c(C)nn(-c2ccc(F)cc2)c1Oc1ccc(F)cc1F,/,/,/,/,/,9%
COCCN1Cc2ccc(NCC(C)C)nc2C(C)(C(=O)NC2CCC2)C1 (stereo not drawn),/,/,/,/,/,38%[176 µM]
CC1(C)CC(NCCC(=O)NC2CC(C)(C)NC(C)(C)C2)CC(C)(C)N1,/,/,/,/,/,-17%
O=C(Sc1cccc2cccnc12)c1ccc(F)cc1,/,?,?,?,/,1%
SMILES,HP1b binding inh,G9a block,BAZ2B block,Sfp PPTase inh,JMJD2A Tudor,12-LOX inh
O=C(N/N=C/c1cc(Br)c(O)c(Br)c1O)c1cccnc1,26%,?,35µM*,-16%,50µM*,?
Cc1ccc(-n2c(SCC(=O)NCc3ccco3)nc3nc4c(cc3c2=O)COC(C)(C)C4)cc1,27%,?,?,25µM*,-29%,464%
NS(=O)(=O)c1ccc(CCNC(=O)CCCCCNc2nc(=S)[nH]c3ccccc23)cc1,/,50µM*,1%,4%,/,-9%
Cc1[nH]n(-c2ccccc2)c(=O)c1C=Nc1cccc(F)c1,-20%,45µM*,-37%,12%,-25%,3%
CCOC(=O)C1=C(COC(=O)CCOc2cccc(C)c2)NC(=O)NC1C (stereo not drawn),15%,10%,11%,/,-6%,-25%
O=C(Nc1ccc(-c2nc3ccccc3s2)cc1)C1CCN(C(=O)c2cccs2)CC1,/,/,/,/,/,-9%
CCN(CC)C(=O)CSc1nnc(-c2ccco2)n1N,35%,-2%[12.7 µM],-5%,12%,37%,0%
S=c1[nH]nc(Cc2noc3ccccc23)n1-c1ccccc1,19%,2.8µM*,0%,7%,11µM*,-13%
COc1cc(CN2CCCCCC2)cc(Br)c1O,?,?,71µM*,7%,22µM*,?
CC1CC1C(=O)Nc1cc(S(=O)(=O)N2CCOCC2)ccc1N1CCCC1 (stereo not drawn),1%,?,-27%,22%,-4%,-1%
CCOc1ccc(C(N)=O)cc1OC,28%,10%[12.7 µM],9%,18%,-8%,-48%
CCN(CC)C(=O)C1CCN(CC2CC=CCC2)CC1 (stereo not drawn),-58%,13µM*,56µM*,-9%,6.3µM*,-44%
CC(C)CNc1nc(C(=O)Nc2nnc(C(C)(C)C)s2)cs1,/,/,/,/,/,39%
CCCC1=NN2C(=N)/C(=C\c3ccc(SCc4ccco4)o3)C(=O)N=C2S1,?,8.9µM*,45µM*,56µM*,50µM*,/
CN1CCc2c([nH]c3ccccc23)C12CCN(C(=O)c1ccc3ccccc3n1)CC2,/,/,/,/,/,-1%
CN1C(=O)COC[C@@H]1[C@H](O)c1ccc(NC(=O)C2CCCCC2)cc1,/,/,/,/,/,106%[176 µM]
CC[n+]1c(C)cc(C)n1-c1ccccc1,27%,50µM*,/,9%,?,40µM*
O=C(COc1ccc(Cl)cc1)Nc1nnc(S(=O)(=O)N2CCCCCC2)s1,?,3.2µM*!,1.8µM*!,22%,10µM*!,5%[57.4 µM]
COCCCNC(=O)c1c[nH]c2ncccc12,/,/,/,/,/,26%[176 µM]
COc1ccccc1N1CCN(CCCCNS(=O)(=O)c2cccc3c(N(C)C)cccc23)CC1,/,27µM*,/,/,/,/
Cc1ccc(S(=O)(=O)c2nc(NCc3ccc4c(c3)OCO4)sc2Cl)cc1,5%,32µM*,-1%,0%,-30%,?
Cc1cnc(C(=O)OCC(=O)c2cc(C)n(CCc3ccc(F)cc3)c2C)cn1,/,/,/,/,/,-41%
Cc1ccc2oc(=O)c3cc(C(=O)NCCN4CCc5ccccc5C4)sc3c2c1,39%,50µM*,-28%,-19%,-24%,13%[57.4 µM]
O=C1N/C(=N\S(=O)(=O)c2ccccc2)S/C1=C\c1cc([N+](=O)[O-])ccc1O,6%,?,-20%,13%,-17%,-19%
CCOc1ccc(Cl)cc1CN1CCOCC1,22%,6%[12.7 µM],-17%,13%,-10%,139%
